PLAP activator = activators of human placental alkaline phosphatase; P05187; purified PLAP enzyme, luminescent substrate read-out; hits give high values; activation fold at 20 µM; 96,000 tested, 1.2% active; AID 696; in the data active means activation fold above about 2
CYP2C19 inh = inhibitors of human CYP2C19; CYP2C19 Supersomes, luciferin-H EGE luminescence, 30 min; inhibition, % at 5 µM; 96,000 tested, 21% active;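 active means CYP2C19 inhibition above a set limit at 5 µM in the primary screen, cut at about 50% in these data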;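 further: plate controls were negative control wells for no effect and 2.5 mM tranylcypromine positive control for full effect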
Target sequence (P33261 whole entry, looked up): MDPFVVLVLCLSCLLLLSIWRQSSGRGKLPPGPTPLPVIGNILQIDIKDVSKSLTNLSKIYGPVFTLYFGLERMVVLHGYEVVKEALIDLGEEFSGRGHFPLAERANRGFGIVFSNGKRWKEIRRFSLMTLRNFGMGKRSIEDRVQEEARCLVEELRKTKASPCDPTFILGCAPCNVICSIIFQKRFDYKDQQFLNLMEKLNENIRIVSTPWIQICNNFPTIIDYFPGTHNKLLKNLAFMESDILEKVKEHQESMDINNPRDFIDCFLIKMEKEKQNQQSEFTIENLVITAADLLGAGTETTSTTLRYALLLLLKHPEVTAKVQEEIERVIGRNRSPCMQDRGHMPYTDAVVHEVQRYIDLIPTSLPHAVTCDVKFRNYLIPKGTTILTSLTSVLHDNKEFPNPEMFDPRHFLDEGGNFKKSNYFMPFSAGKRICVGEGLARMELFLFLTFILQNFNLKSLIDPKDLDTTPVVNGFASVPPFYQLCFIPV
CYP2C9 activ = increases human cytochrome P450 2C9 activity; P11712; recombinant CYP2C9, luciferin-H conversion, luminescence; hits give high values; factor 1 = untreated enzyme, 0 = blocked; activation factor at 5 µM; 96,000 tested, 1.4% active; AID 1024;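 active means activation factor of 2 or more for CYP2C9 at a 5 µM dose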;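 further: 0 = sulfaphenazole-blocked wells and 1 = vehicle-only wells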
CYP2C9 inh = inhibitors of human CYP2C9; CYP2C9 Supersomes, luciferin-H conversion, luminescence; inhibition, % at 5 µM; 96,000 tested, 20% active;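 active means blocking of liver enzyme CYP2C9 beyond about 50% at 5 µM, limit read from the data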
CYP2C19 activ = cytochrome P450 2C19 (human) activation; 96,000 tested, under 10 active; activation factor at 5 µM; recombinant CYP2C19, luciferin-H EGE luminescence; hits give high values; 0 = fully inhibited enzyme, 1 = untreated enzyme; P33261;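 active means activation factor of at least 2 at 5 µM in the primary screen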;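 further: 0 = wells with 2.5 mM tranylcypromine and 1 = vehicle-only wells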
Starred values were filed as active, the others as inactive. Compounds with a hit are over-represented: about 31% of the library has one in this group of screens.

SMILES	PLAP activator	CYP2C19 inh	CYP2C9 activ	CYP2C9 inh	CYP2C19 activ
COC(=O)c1sc2ccccc2c1-n1cccc1C(=O)C(=O)Nc1ccc(C)cc1	1.2	38.4	0	100.4*	0.6
O=C(C1CCN(c2nnc(-n3cccc3)s2)CC1)N1CCN(Cc2ccc3c(c2)OCO3)CC1	1.6	24.7	1	1.5	0.8
COc1cccc(N2CCN(C3CC(=O)N(c4ccc(C)c(Cl)c4)C3=O)CC2)c1 (stereo not given)	1.2	-12.8	1	2.3	1.1
CCn1cc(C(=O)NCc2ccco2)c(=O)c2cc(S(=O)(=O)N3CC(C)CC(C)C3)ccc21 (stereo not given)	1.2	9.0	0.4	58.5*	0.9
Cc1cc(C)cc(OCC(O)CN2C(=O)NC(C)(C)C2=O)c1 (stereo not given)	1.5	72.2*	0.6	44.0	0.3
O=C(CSc1nnc(SCc2ccc(Cl)cc2)s1)N1CCOCC1	0.9	-3.5	1.1	-9.0	1
FC(F)(F)c1cccc(NC(=S)NNC(=S)NCc2ccccc2)c1	1.2	11.8	0.2	75.4*	0.9
N#Cc1nc(Cc2cccc3ccccc23)oc1N1CCCCC1	0.9	32.1	0.8	17.9	0.7
CCOC(=O)C1CCN(C(=O)c2ccccc2Oc2ccccc2)CC1	1.5	84.7*	0.1	91.7*	0.2
COc1ccc(C2(O)CCN(C(=O)c3ccc4c(c3)OCO4)CC2)cc1	1.2	30.1	0.6	36.7	0.7
c1ccc(CNCCN2CCNCC2)nc1	0.9	-1.5	1	1.7	1
Cc1cc(Nc2ccccc2)n(CCOC(=O)COc2ccccc2)n1	1.2	32.6	0.8	22.4	0.7
O=[N+]([O-])c1cccc(C(=Nc2ccc(Cl)cc2)NO)c1	0.7	87.9*	0.3	71.3*	0.1
COC(=O)[C@H](C)NC(=O)COc1ccccc1	0.9	-1.7	1	-3.7	1
CNc1ccccc1C(C)(C)c1cc(-c2ccco2)n[nH]1	1	53.5*	0.7	25.4	0.5
c1ccc(Oc2nc(N3CCOCC3)nc(N3CCOCC3)n2)cc1	1	16.0	0.8	25.0	0.8
Cn1c(Cn2nnc3ccccc32)nnc1SCC(=O)N1c2ccccc2Sc2ccccc21	1.7	32.8	0.5	51.5*	0.7
Cc1ccc(N2CC(c3nc4ccccc4n3C)CC2=O)cc1C (stereo not given)	1.2	21.9	1.4	-41.5	0.8
CCSc1ccccc1C(=O)NCc1ccc(S(N)(=O)=O)cc1	0.8	2.9	0.9	8.2	1
CCCOc1ccccc1C1NC(=O)NC(C)=C1C(=O)OCCOC (stereo not given)	1	54.0*	0.8	21.7	0.5
CCOC(=O)Cn1nnc2c(sc3nc4c(c(-c5ccccc5)c32)CCC4)c1=O	1.1	-13.8	1	-1.0	1.1
CCOc1ccc(CCNC(=O)c2cc3ccccn3n2)cc1OCC	0.9	29.2	0.8	15.9	0.7
c1cncc(-c2noc(CC3CCCCC3)n2)c1	0.8	80.5*	1.1	-9.2	0.2
CC(=O)NCCC(=O)Nc1ccc(F)cc1C	1	1.5	0.9	7.8	1
CC(C)(C)c1cc(CN2CCC(O)CC2)cc(C(C)(C)C)c1O	1.8	8.3	0.9	14.0	0.9
SMILES	PLAP activator	CYP2C19 inh	CYP2C9 activ	CYP2C9 inh	CYP2C19 activ
CC(C)(C)n1nc2c(c1NC(=O)Cc1cccs1)CSC2	1.5	37.6	0.2	76.5*	0.6
CC(NC(=O)c1ccco1)C(=O)OCc1cccc(Cl)c1 (stereo not given)	1	45.4	1	4.5	0.5
CCOC(=O)Nc1ccccc1C(=O)N1CCOCC1	1.2	1.5	1	-4.8	1
CC(=O)Nc1cccc(NC(=O)C2CCCN2C(=O)Nc2cccc(C)c2)c1 (stereo not given)	1	-6.0	1	-3.7	1.1
CCn1cc(SCC(=O)NCc2ccc3c(c2)OCO3)c2ccccc21	0.9	96.7*	0.8	23.3	0
CCOC(=O)c1cnc(-c2ccccc2)[nH]c1=O	1	10.8	0.5	54.8*	0.9
CC(=O)Nc1ccc(S(=O)(=O)Nc2ccc(N3CCOCC3)cc2)cc1	1	90.0*	0.6	40.0	0.1

Source: PubChem BioAssay
